Measurements published in PubChem BioAssay (NCATS).
“And” between values parts separate entries of the source, which are not always exact repeats. Equal values may be shown once. Inconclusive results are not listed. A call without a number means that no potency is given here. More than one record can exist for a structure, and the calls need not agree. The source made the active and inactive calls. Calls come from the whole dose curve; as a rule, active = well fitted curve in the direction sought with a large enough effect; inconclusive = small, poorly fitted or top-dose-only effect, or another doubt; inactive = no such curve, though single readings can be large; an effect the other way counts as inactive or inconclusive.

Legend:
[1] = qHTS assay to identify small molecule inhibitors of chordoma cells - UCH-2 (AID 1259356)
[2] = P-glycoprotein substrates identified in KB-3-1 adenocarcinoma cell line, qHTS therapeutic library screen (AID 1346986); conditions: KB-3-1 parental cells viability, CellTiter-Glo, 72 h; at 44.5 µM (top of the series); note: nearly all actives have a fitted effect of over 60% in size
Procedure, shortened: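 Dose-response cytotoxicity, KB-3-1 vs P-gp-high KB-8-5-11, no colchicine in assay medium. Read: CellTiter-Glo at 72 h.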

[3] = P-glycoprotein substrates identified in KB-8-5-11 adenocarcinoma cell line, qHTS therapeutic library screen (AID 1346987); note: nearly all actives have a fitted effect of over 65% in size; note: potency is the fitted concentration of half-maximal effect
Procedure, shortened: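 Human cervical adenocarcinoma KB-8-5-11 cells, selected in colchicine to over-express P-gp and assayed without it, were exposed for 72 h to titrated compounds. An ATP-based luminescent viability signal gave AC50.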

[4] = Identifying Small Molecule Inhibitors of Pancreatic Cancer Stem Cells (SN12C, Adherent) (AID 1259358);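 note: potency is the fitted concentration of half-maximal effect; cell survival measured after 48 h of compound exposure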
Procedure, shortened: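 Adherent (2D) versus sphere (3D) formats; spheres generated 14 d in SCM beforehand. Compound transferred by pin tool after 4 h, 48 h incubation, CellTiter-Glo endpoint.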

[5] = Identifying Small Molecule Inhibitors of Pancreatic Cancer Stem Cells (Panc1, Spheroid) (AID 1259359); conditions: Panc1 spheroid cancer stem cell viability;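 note: potency is the fitted concentration of half-maximal effect; compound exposure lasted 48 h before reading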
Procedure, shortened: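 Monolayer and spheroid cultures are compared. Spheroids form over 14 days in stem cell medium on hydrogel-coated low-attachment plates, then are exposed to compound for 48 h before CellTiter-Glo luminescence.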

[6] = Identifying Small Molecule Inhibitors of Pancreatic Cancer Stem Cells (A278, Adherent) (AID 1259361);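 note: viability read after 48 h compound exposure; nearly all actives have a fitted effect of over 35% in size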
Excerpt: Progenitor-like cancer cells, often referred to as cancer stem cells (CSC), are believed to be the drivers of therapeutic resistance and rapid recurrence. CSCs are postulated to reside in specific niches characterized by low oxygen tension, limited nutrient supply, and high redox load. Selectively targeting CSC, alone or in combination with cytotoxic agents, as a means to produce durable remissions is an appealing concept. Modeling these cells in in vitro setting is an important step in finding new therapies and/or targets. Multiple reports highlight that forcing cells in culture into 3-dimensionaly architectures (spheroids) re-establishes key progenitor-like transcriptional signatures. Pancreatic cancer is among the diseases with the most dismal outlook which is driven, largely, by recurance following front-line therapies. […] In hopes of deriving new insight into the targeting of these pancreatic CSCs we examined three established pancreatic cancer cell lines in cytotoxicity assays versus a collection of approved and investigational drugs. Importantly, we screened these lines as traditional monolayer (2D) and spheroid (3D) formats to gain an appreciation of agents with differential activity.
Multicellular tumor spheroids from Panc1, MiaPaCa-2, and the primary low-passage tissue culture line SB.06 were seeded in stem cell media (SCM) in nonadherent 6-well plates coated with hydrogel (Corning Life Sciences, Chelmsford, Mass) and pancreatic spheres generated for 14 days before screening. Cells were seeded into 1536-well solid-bottom white tissue culture treated Greiner Bio One Plates (789173-F) using a MultiDrop Combi (Thermofisher Scientific) dispenser and a small sterile cassette. One column was media alone to be used as a :"no cells" control. The plates were then covered with sterilized stainless steel gasketed lids from Kalypsys. After allowing cells to attach for 4 hours, 23 nL of test compound or control (negative control DMSO and positive control 9.2 uM Bortezomib-final) were added from a 1536-well polypropylene compound source plate to each well using a 1536 head pin tool from Kalypsys. Cells were then incubated for 48 hours at 37C, 95% relative humidity and 5% CO2. After 48 hours, plates were removed from the incubator and 3 uL of CellTiter-Glo (Promega) was added using an Aurora Flying Reagent Dispenser Bioraptor. Plates were incubated at room temperature for 10 minutes prior to reading the luminescence on the Viewlux (PerkinElmer). The relative luciferase units are used to calculate the percent activity using the activity of DMSO in the cells and no cells columns for normalization of no inhibition and full inhibition respectively.

**Q.** For COC(c1ccccc1)(c1ccccc1)[C@H](Oc1nc(C)cc(C)n1)C(=O)O, which Potency [1] is on record?
**A.** Its Potency is “inactive”.

**Q.** What about the outcome [2] of the same compound?
**A.** Its outcome is “inactive”.

**Q.** And the Potency [3]?
**A.** Its Potency is “inactive”.

**Q.** For CC(C)OC(=O)C(C(=O)OC(C)C)=C1SC=CS1, which Potency [1] is on record?
**A.** Its Potency is “inactive”.

**Q.** And the outcome [2]?
**A.** The outcome was “inactive”.

**Q.** And the Potency [3]?
**A.** The Potency was “inactive”.

**Q.** With CNNCc1ccc(C(=O)NC(C)C)cc1 as the compound, how does the Potency [1] read?
**A.** The Potency was “inactive”.

**Q.** What about the outcome [2] of the same compound?
**A.** Its outcome is “inactive”.

**Q.** And the Potency [3]?
**A.** Its Potency is “inactive”.

**Q.** Which results are given for CC1=NN(c2ccccc2)C(=O)C1?
**A.** Potency [1]: inactive; outcome [2]: inactive; Potency [3]: inactive

**Q.** For COc1cnc(NS(=O)(=O)c2ccc(N)cc2)nc1, which Potency [1] is on record?
**A.** Its Potency is “inactive”.

**Q.** What about the outcome [2] of the same compound?
**A.** Its outcome is “inactive”.

**Q.** What about the Potency [3] of the same compound?
**A.** The Potency was “inactive”.

**Q.** For Cc1onc(-c2ccccc2Cl)c1C(=O)N[C@@H]1C(=O)N2[C@@H]1SC(C)(C)[C@@H]2C(=O)O, which Potency [1] is on record?
**A.** Its Potency is “inactive”.

**Q.** For COc1c(N2CCNC(C)C2)c(F)cc2c(=O)c(C(=O)O)cn(C3CC3)c12 (centres undefined), which Potency [1] is on record?
**A.** The Potency was “inactive”.

**Q.** And the outcome [2]?
**A.** The outcome was “inactive”.

**Q.** And the Potency [3]?
**A.** Its Potency is “inactive”.

**Q.** What does the source list for Nc1nc(F)nc2c1ncn2[C@@H]1O[C@H](CO)[C@@H](O)[C@@H]1O?
**A.** Potency [1]: inactive; outcome [2]: inactive; Potency [3]: inactive and 662 nM (active)

**Q.** For NC(=O)c1cccnc1, which Potency [1] is on record?
**A.** Its Potency is “inactive”.

**Q.** With CCOCC(O)COc1ccc(NC(=O)CC[S+](C)C)cc1 (centres undefined) as the compound, how does the Potency [1] read?
**A.** The Potency was “inactive”.

**Q.** And the outcome [2]?
**A.** Its outcome is “inactive”.

**Q.** What about the Potency [3] of the same compound?
**A.** Its Potency is “inactive”.

**Q.** Which Potency [1] does the source give for CNC1CCCN(c2c(F)cc3c(=O)c(C(=O)O)cn(C4CC4)c3c2OC)C1 (centres undefined) here?
**A.** The Potency was “inactive”.

**Q.** And the outcome [2]?
**A.** The outcome was “inactive”.

**Q.** And the Potency [3]?
**A.** Its Potency is “inactive”.

**Q.** With O=S(=O)(c1cccc2cnccc12)N1CCCNCC1 as the compound, how does the Potency [1] read?
**A.** Its Potency is “inactive”.

**Q.** What about the outcome [2] of the same compound?
**A.** The outcome was “inactive”.

**Q.** And the Potency [3]?
**A.** The Potency was “inactive”.

**Q.** With Nc1[nH]c(=O)ncc1F as the compound, how does the Potency [1] read?
**A.** Its Potency is “inactive”.

**Q.** For CCCc1nc(C)c2c(=O)[nH]c(-c3cc(S(=O)(=O)N4CCN(CC)CC4)ccc3OCC)nn12, which Potency [1] is on record?
**A.** Its Potency is “inactive”.

**Q.** With Cc1noc(NS(=O)(=O)c2ccc(N)cc2)c1C as the compound, how does the Potency [1] read?
**A.** Its Potency is “inactive”.

**Q.** And the outcome [2]?
**A.** The outcome was “inactive”.

**Q.** What about the Potency [3] of the same compound?
**A.** The Potency was “inactive”.

**Q.** For CC1=CC(=O)c2ccccc2C1=O, which Potency [1] is on record?
**A.** The Potency was “inactive”.

**Q.** What about the outcome [2] of the same compound?
**A.** Its outcome is “inactive”.

**Q.** What about the Potency [3] of the same compound?
**A.** Its Potency is “inactive”.

**Q.** For Cc1ccnc2c1NC(=O)c1cccnc1N2C1CC1, which Potency [1] is on record?
**A.** The Potency was “inactive”.

**Q.** What about the outcome [2] of the same compound?
**A.** Its outcome is “inactive”.

**Q.** What about the Potency [3] of the same compound?
**A.** Its Potency is “inactive”.

**Q.** Which Potency [1] does the source give for Cc1cc(NS(=O)(=O)c2ccc(N)cc2)no1 here?
**A.** The Potency was “inactive”.

**Q.** What about the outcome [2] of the same compound?
**A.** The outcome was “inactive”.

**Q.** What about the Potency [3] of the same compound?
**A.** The Potency was “inactive”.

**Q.** What does the source list for COc1ccc(-c2ccc3cc(C(=O)O)ccc3c2)cc1C12CC3CC(CC(C3)C1)C2?
**A.** Potency [1]: inactive; outcome [2]: inactive; Potency [3]: 13 µM (active) and inactive

**Q.** What does the source list for Cn1c(=O)c2c(ncn2CC(O)CO)n(C)c1=O (centres undefined)?
**A.** Potency [1]: inactive; outcome [2]: inactive; Potency [3]: inactive

**Q.** Which Potency [1] does the source give for CCCCOc1ccc(CC(=O)NO)cc1 here?
**A.** The Potency was “inactive”.

**Q.** What about the outcome [2] of the same compound?
**A.** Its outcome is “inactive”.

**Q.** Which results are given for CN1CCN(c2c(F)cc3c(=O)c(C(=O)O)cn4c3c2OCN4C)CC1?
**A.** Potency [1]: inactive; outcome [2]: inactive; Potency [3]: inactive

**Q.** Which Potency [1] does the source give for Nc1ccc(S(=O)(=O)Nc2ccccn2)cc1 here?
**A.** The Potency was “inactive”.

**Q.** Which Potency [1] does the source give for CC(C)(C#N)c1cc(Cn2cncn2)cc(C(C)(C)C#N)c1 here?
**A.** Its Potency is “inactive”.

**Q.** What does the source list for O=NN(CCCl)C(=O)NC1CCCCC1?
**A.** Potency [1]: inactive; outcome [2]: inactive; Potency [3]: inactive

**Q.** Which Potency [1] does the source give for CCC(=O)O[C@]1(C(=O)SCF)[C@H](C)C[C@H]2[C@@H]3C[C@H](F)C4=CC(=O)C=C[C@]4(C)[C@@]3(F)[C@@H](O)C[C@@]21C here?
**A.** The Potency was “inactive”.

**Q.** And the outcome [2]?
**A.** Its outcome is “inactive”.

**Q.** What about the Potency [3] of the same compound?
**A.** Its Potency is “inactive”.

**Q.** With Cc1oc(=O)oc1CN1CCN(c2cc3c(cc2F)c(=O)c(C(=O)O)c2n3C(C)S2)CC1 (centres undefined) as the compound, how does the Potency [1] read?
**A.** The Potency was “inactive”.

**Q.** What about the outcome [2] of the same compound?
**A.** The outcome was “inactive”.

**Q.** What about the Potency [3] of the same compound?
**A.** The Potency was “inactive”.

**Q.** For COc1cc(NS(=O)(=O)c2ccc(N)cc2)nc(OC)n1, which Potency [1] is on record?
**A.** Its Potency is “inactive”.

**Q.** And the outcome [2]?
**A.** The outcome was “inactive”.

**Q.** What about the Potency [3] of the same compound?
**A.** The Potency was “inactive”.

**Q.** For O=C(N[C@H](CO)[C@H](O)c1ccc([N+](=O)[O-])cc1)C(Cl)Cl, which Potency [1] is on record?
**A.** The Potency was “inactive”.

**Q.** What about the outcome [2] of the same compound?
**A.** Its outcome is “inactive”.

**Q.** And the Potency [3]?
**A.** The Potency was “inactive”.

**Q.** For COc1nc(N)nc2c1ncn2[C@@H]1O[C@H](CO)[C@@H](O)[C@@H]1O, which Potency [1] is on record?
**A.** Its Potency is “inactive”.

**Q.** What about the outcome [2] of the same compound?
**A.** The outcome was “inactive”.

**Q.** What about the Potency [3] of the same compound?
**A.** The Potency was “inactive”.

**Q.** For Cc1cccc(N(C)C(=S)Oc2ccc3ccccc3c2)c1, which Potency [1] is on record?
**A.** Its Potency is “inactive”.

**Q.** What about the outcome [2] of the same compound?
**A.** The outcome was “inactive”.

**Q.** And the Potency [3]?
**A.** The Potency was “inactive”.

**Q.** What does the source list for CCn1cc(C(=O)O)c(=O)c2cc(F)c(N3CCNCC3)cc21?
**A.** Potency [1]: inactive; outcome [2]: inactive; Potency [3]: inactive

**Q.** What does the source list for O=C(O)c1cn(C2CC2)c2cc(N3CCNCC3)c(F)cc2c1=O?
**A.** Potency [1]: inactive; outcome [2]: inactive; Potency [3]: inactive

**Q.** What does the source list for NS(=O)(=O)c1cc2c(cc1Cl)NC(C(Cl)Cl)NS2(=O)=O (centres undefined)?
**A.** Potency [1]: inactive; outcome [2]: inactive; Potency [3]: inactive

**Q.** What does the source list for COc1cc([C@@H]2c3cc4c(cc3[C@H](O)[C@H]3COC(=O)[C@H]23)OCO4)cc(OC)c1OC?
**A.** Potency [1]: inactive; Potency [4]: 18.7 nM (active); Potency [5]: 2.1 nM (active); IC50 (viability decrease) [6]: 14.8 nM (active); Potency [3]: 130 nM (active) and 11.8 nM (active)
